# An excerpt weighted towards active compounds, which were near 0.97% of everything screened.
# CCT modulator – modulators of cytosolic chaperonin (CCT/TRiC) activity. purified chaperonin ATPase assay, HTRF ADP detection, 30 min. activity change, % (concentration not given with the values), hits read low. 360,000 compounds, 0.3% hits. AID 651819; in the data active = activity change below about -30%; note: % is set by controls: 0 for no effect and ±100 for the full control effect
#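 First, chaperonin was dispensed at 40 nM or 20 nM final depending on batch activity. Next, compounds were pinned at 76 uM and ATP added at 10 uM. After 30 min at 37 °C, ADP detection reagents ran 30 min at ambient temperature.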
# MBNL1-CUG inh – inhibitors of human MBNL1 binding to CUG repeat RNA. AID 2675. TR-FRET MBNL1-His/biotin-(CUG)12 binding, 665/545 ratio. Potency, µM (highest dose often 57.5 µM), inactives show top-dose activity change, negative = inhibition, usual class: inhibitors. 280,000 compounds, 0.036% hits; active = well fitted inhibition curve with a large enough effect in the signal ratio, with a control signal flat, not every such curve was filed as active; inconclusive = small, poorly fitted or top-dose-only effect, or effect the other way, or a change in a side signal; inactive = no such curve, though single readings can be large or run the other way; the % refers to the signal ratio; note: potency is the fitted concentration of half-maximal effect; % is set by controls: 0 for no effect and ±100 for the full control effect
# Target sequence (Q9NR56 whole entry, looked up): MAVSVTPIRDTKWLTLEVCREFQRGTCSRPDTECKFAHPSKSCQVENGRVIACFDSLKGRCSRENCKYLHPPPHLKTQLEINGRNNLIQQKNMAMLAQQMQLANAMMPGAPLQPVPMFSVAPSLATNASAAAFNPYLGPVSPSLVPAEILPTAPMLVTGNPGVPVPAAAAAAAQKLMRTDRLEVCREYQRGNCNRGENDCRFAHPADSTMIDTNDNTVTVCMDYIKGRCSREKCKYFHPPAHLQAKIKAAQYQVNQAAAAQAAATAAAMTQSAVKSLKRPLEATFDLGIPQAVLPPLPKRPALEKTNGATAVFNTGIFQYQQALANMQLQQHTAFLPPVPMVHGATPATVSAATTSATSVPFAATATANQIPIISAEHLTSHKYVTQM
#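 TR-FRET readout: Ex 340 nm, 665/545 nm emission ratio, normalized to buffer-only (basal) and MBNL1-(CUG)12 controls. Complex of MBNL1-His with Biotin-(CUG)12, compounds 92 nM–58 uM, incubated 60 min at room temperature.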
# Mm-Cpn inhibitor – inhibitors of Methanococcus maripaludis chaperonin TRiC (MmCpn); 330,000 compounds, 0.031% hits; purified Mm-Cpn ATPase, ADP Transcreener TR-FRET; Potency, µM (doses to about 76.9 µM), for the others: at the highest dose activity, negative = inhibition, most hits filed as inhibitors; note: potency is the fitted concentration of half-maximal effect; % is set by controls: 0 for no effect and ±100 for the full control effect; nearly all actives have a fitted effect of over 80% in size
#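 Compound-treated chaperonin, 25 nM final, turns over 10 uM ATP at 37°C for 30 min following a 10 min preincubation; ADP generated competes with ADP-d2 for Eu-cryptate antibody, lowering FRET.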
# Epigenetic reg – derepresses silenced GFP reporter in murine cells | AID 1865 | 280,000 compounds, 0.2% hits | Potency, µM (titrated, usually from 53.9 µM), without a hit: top-dose GFP activation, hits mostly activators | murine LDR cells, GFP reporter derepression, 30 h; note: potency is the fitted concentration of half-maximal effect; % of control where 0% means no effect; nearly all actives have a fitted effect of over 60% in size
#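 Murine LDR cells carrying a silenced, genomically integrated CMV-driven GFP reporter were exposed to compound for 30 hours at 37 C. After PBS washes, GFP-positive cells (20–120 um objects) were counted by laser-scanning microplate cytometry.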
# Akt phos inh – blocks phosphorylation of Akt. activity change, % for hits at 50 µM. Neuro2A IGF-stimulated pAkt S473 HTRF, 20 min; stronger effect = lower value. 360,000 compounds, 0.32% hits; in the data active = activity change below about -80%; inconclusive = mostly about -51% to -80%; note: % is set by controls: 0 for no effect and ±100 for the full control effect
#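 Single-point screen (50 µM final compound) in Neuro2A cells stimulated 20 min with 6 nM IGF at 37 deg C. After lysis, Ser473-phosphorylated Akt read by HTRF (ex 330 nm, em 615/665 nm) as the 665/615 ratio.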
# uPA surface inh – cell surface uPA generation inhibition; cell surface uPA generation assay, qHTS; Potency, µM (doses to about 38.3 µM), for inactives: at the top dose activity change, negative = inhibition, hits mostly inhibitors; 330,000 compounds, 0.31% hits; AID 540303; active = well fitted inhibition curve with a large enough effect; inconclusive = small, poorly fitted or top-dose-only effect; inactive = no such curve, though single readings can be large or run the other way; tested in mouse RAW 264.7 cells; note: potency is the fitted concentration of half-maximal effect; % is set by controls: 0 for no effect and ±100 for the full control effect; nearly all actives have a fitted effect of over 55% in size
# Active calls of the source: *; i = inactive; ? = inconclusive; · = no result given; [ ] = dose if it differs, or a comment. Unless noted, calls come from the whole dose curve; as a rule, active = well fitted curve in the direction sought with a large enough effect; inconclusive = small, poorly fitted or top-dose-only effect, or another doubt; inactive = no such curve, though single readings can be large; an effect the other way counts as inactive or inconclusive.
SMILES,CCT modulator,MBNL1-CUG inh,Mm-Cpn inhibitor,Epigenetic reg,Akt phos inh,uPA surface inh
CCCCn1c(N)c(N(CCOC)C(=O)c2cc3c(s2)CCC3)c(=O)[nH]c1=O,0,·,-4%,·,i,-2%
Cc1cccc(-n2c(=O)c3c(n4cnnc24)-c2ccccc2CC32CCCCC2)c1,0,-16%,-3%,-3%,i,6%
O=C(NNC(=S)Nc1ccccc1)c1cccc(Br)c1,-1,1%,-6%,-1%,i,2%
Cc1ccc(S(=O)(=O)N2CCN(C(=O)CSc3nc4ccccc4c(=O)[nH]3)CC2)cc1,0,-2%,-19%,?,-95%*,3%
OCC[C@H]1C[C@H](O)[C@@H](O)[C@]2(CCCO2)O1,-65*,·,·,·,i,-7%
O=C(CSc1nnc(-c2cccs2)n1-c1ccccc1)Nc1ccccc1,-3,32%,-4%,-9%,-92%*,0%
O=S(=O)(c1ccccc1)c1cnn2c(C(F)(F)F)cc(-c3ccccc3)nc12,-4,10%,2%,1%,-90%*,3%
CCOC(=O)Cc1nnc(NC(=O)c2ccco2)s1,-4,5%,0%,1%,-122%*,0%
Cc1cccc(NC(=O)c2ccc(COc3ccc(Cl)cc3Cl)o2)n1,3,2%,2%,-2%,-128%*,3%
COc1ccc(/C=C/C(=O)CC(=O)/C=C/c2cccc(O)c2OC)cc1O,·,·,·,13µM*,·,·
Cc1ccc(-c2nn(CCC(=O)O)cc2/C=C\C(=O)c2ccc(Br)cc2)cc1,-1,-4%,-3%,-1%,i,6.3µM*
COc1cc(/C=C/C(=O)O)ccc1O,0,·,·,1%,i,4%
O=C(Nc1cc(C(F)(F)F)ccc1N1CCOCC1)c1cccnc1Cl,-2,-13%,1%,0%,-111%*,2%
COc1cc(C2C(C#N)=C(N)N(Nc3ccccc3)C3=C2C(=O)CC(C)(C)C3)ccc1OCc1cccc(F)c1 (stereo not given),3,2%,-2%,-1%,-92%*,6%
O=c1cc(-c2ccccc2)[nH]c2ccc(F)cc12,-1,-1%,3%,-1%[96.6 µM],i,0.4µM*
CCN(CC)c1ccc(NC(=O)Nc2ccccc2C(F)(F)F)cc1,2,-7%,-5%,1%,-116%*,-3%
Cc1nc(NC(=O)c2ccco2)sc1-c1csc(Nc2ccc(Cl)cc2Cl)n1,0,3%,-15%,2%,i,5%
CCCSc1nnc2c(n1)OC(CC)N(C(C)=O)c1ccccc1-2 (stereo not given),·,·,·,1%,·,·
CC1=C(C(=O)Nc2ccccn2)C(c2cn(C)nc2C)C2=C(CCCC2=O)N1 (stereo not given),0,6%,-2%,2%,i,-2%
CC(C)N1CC(C(=O)Nc2cc(Cl)cc(Cl)c2)CC1=O (stereo not given),-12,0%,0%,·,i,7.1µM*
Cc1ccccc1NC(=O)c1c(C)nn(-c2ccccc2)c1Cl,-40*,-15%,0%,5%,i,7%
CCN(CC)c1ccc2cc(-c3nc(-c4cccs4)no3)c(=O)oc2c1,·,·,·,7.1µM*,·,·
CC(=O)Nc1cc(-c2ccccc2F)cn2c(-c3ccccc3)cnc12,-36*,·,·,·,i,·
CCOC(=O)c1sc(NC(=O)c2c(OC)cccc2OC)nc1C,0,-2%,-3%,-1%,-119%*,1%
N=c1nc2n(cc1F)C1OC(CO)C(O)C1O2 (stereo not given),-48*,·,·,·,i,-10%
SMILES,CCT modulator,MBNL1-CUG inh,Mm-Cpn inhibitor,Epigenetic reg,Akt phos inh,uPA surface inh
COc1ccc(N2CC(C(=O)NCCc3ccc(OC)c(OC)c3)CC2=O)cc1 (stereo not given),3,-3%,-1%,-6%,·,-5%
COC(=O)CCc1nc2ccccc2[nH]c1=O,0,3%,-2%,-1%,i,·
Cc1ccc(C)c(N(CC(=O)Nc2ccc(-c3nc4ccc(C)cc4s3)cc2)S(C)(=O)=O)c1,0,·,-11%,12%,i,3%
COc1ccc(NC(=O)N2CC(C)OC(C)C2)cc1OC (stereo not given),0,3%,-1%,-8%,i,·
COc1ccc(C2CC(c3ccccc3)=NN2C(=O)COC(=O)c2nc3nc(C)cc(C)n3n2)cc1 (stereo not given),-6,-4%,-4%,2%,i,-7%
COc1ccccc1-c1cc(-c2ccccc2)nc(SC(C(N)=O)c2ccccc2)c1C#N (stereo not given),0,59%,-12%,?,-91%*,-1%
COc1ccc(OC2C=CC(c3ccccc3)OC2CO)c(C(C)(C)C)c1 (stereo not given),·,·,·,3%[10.1 µM],·,·
CCn1c(C)[n+](CC)c2ccc(C(=O)N(C)c3ccccc3)cc21,-33*,-10%,-3%,-5%,i,4%
O=C(CCS(=O)(=O)c1ccc(F)cc1)Nc1nnc(-c2cccs2)o1,1,·,-1%,·,i,10µM*
Cc1ccc(C(=O)NC2CCCCCC2)o1,0,-9%,-1%,1%,-140%*,0%
c1ccc(-c2csc(NNC3=NCCCCC3)n2)cc1,4,1%,1%,1%,i,-1%
O=C1C2CCCN2C(c2ccc(F)cc2)N1c1ccc(Cl)cc1 (stereo not given),1,-5%,0%,2%,i,5µM*
Cc1ccc(O)c(-c2cc(-c3ccccc3F)[nH]n2)c1,1,4%,0%,16%,·,-9%
Cc1ccc(S(=O)(=O)N2CCCCC2CCNC(=O)C(=O)NCCc2ccco2)cc1 (stereo not given),1,·,1%,·,i,1µM*
O=C(Nc1nnc(Cc2ccccc2)s1)c1ccco1,-3,-6%,-3%,0%,·,-11%
O=C(Cc1ccc(S(=O)(=O)N2CCCC2)s1)N1CCN(c2ccccc2)CC1,-93*,-8%,-1%,0%,i,-3%
Cc1ccc(NS(=O)(=O)c2c(C)[nH]c(=O)[nH]c2=O)c(C)c1,1,-5%,2%,0%,i,3%
Cc1ccc(S(=O)(=O)CC(O)CN2CCCC2=O)cc1 (stereo not given),-3,0%,1%,1%,-117%*,4%
